# Rows were chosen to be rich in hits. Some 11% of all compounds tested hit in one or more screens of this group.
# PNC inhibitor: perinucleolar compartment assembly inhibition. PC3M PTB-GFP, PNC prevalence imaging, 16 h; hits give low values. activity change (PNC), negative = inhibition, % at 10 µM. 3.1% of 140,000 active. AID 2417;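 active = readout at or below -70, meaning at least 70% loss of cells showing the perinucleolar compartment, a nuclear body marking cancer cells; inconclusive = readout between -30 and a set limit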
#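 PC3M cells stably expressing PTB-GFP, 750–1000 cells/well, treated 16 h at 37 °C with compound (23 nl of library stock), in duplicate. After paraformaldehyde fixation and Hoechst stain, imaged at 20x; PNC prevalence scored by image analysis.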
# HTT ATP protect: Huntington cell model cytoprotection by ATP luminescence; PC12 HTT-Q103 induced, cytoprotection, ATP luminescence, 40 h; Potency, µM (titrated, usually from 56.4 µM), usual class: activators; 0.14% of 230,000 active; note: nearly all actives have a fitted effect of over 45% in size
#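 Huntington model: PC12 line, ecdysone-inducible HTTQ103 exon1–GFP, tebufenozide 100 nM. Test articles in a dose series. Endpoint luminescence from cellular ATP.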
# CBFb-RUNX1 inh: CBF-beta/RUNX1 interaction disruption; AlphaScreen CBFb-His/RUNX1-biotin binding, biochemical; 230,000 tested, under 10 active; Q01196+Q13951; AID 1477; Potency, µM (doses to about 59.8 µM), actives largely listed as inhibitors
#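 CBF-beta (His) and RUNX1 (biotin), 30 nM each; 20 min preassociation; + compound, 15 min; + beads 50 ng each (Ni, streptavidin), 90 min; RT; AlphaScreen read.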
# HTT aggregate: reduces HttQ103-GFP aggregates in PC12 cells; Potency, µM (top dose mostly 46.1 µM), usual class: inhibitors; 1.1% of 220,000 active; PC12 HttQ103-GFP aggregates, Acumen cytometry, 40 h; AID 1688; note: nearly all actives have a fitted effect of over 60% in size
#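 PC12/HTTQ103-GFP, ecdysone-inducible; teb 100 nM; cpd qHTS titration; GFP aggregates read on laser cytometer, Ex 488/Em 500-530 nm.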
# HPGD inh: HPGD (human) dehydrogenase inhibition | 4.3% of 150,000 active | P15428 | purified HPGD, NADH fluorescence kinetic, PGE2 substrate | AID 894 | Potency, µM, most hits filed as inhibitors; active = well fitted inhibition curve with a large enough effect, not every such curve was filed as active; inconclusive = small, poorly fitted or top-dose-only effect, or another doubt; inactive = no such curve, though single readings can be large or run the other way
# Target sequence (P15428 whole entry, looked up): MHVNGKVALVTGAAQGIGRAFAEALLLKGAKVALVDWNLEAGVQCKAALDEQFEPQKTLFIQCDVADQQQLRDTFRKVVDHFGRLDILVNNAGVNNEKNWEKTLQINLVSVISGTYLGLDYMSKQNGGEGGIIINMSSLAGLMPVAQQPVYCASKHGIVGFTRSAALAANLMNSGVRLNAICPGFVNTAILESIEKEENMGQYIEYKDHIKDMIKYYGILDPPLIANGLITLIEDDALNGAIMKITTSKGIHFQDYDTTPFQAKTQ
#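 NADH formation kinetics: reaction with 30 uM PGE2 and 1 mM NAD+ (final), 20 nM enzyme, Tris-HCl pH 8 with Tween 20, after 15 min compound preincubation at room temperature. Fluorescence change, last versus first of five reads.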
# ALDH1A1 block: blocks purified human ALDH1A1 activity; P00352; Purified ALDH1A1, NADH fluorescence, propionaldehyde substrate; Potency, µM (series often up to 75.3 µM), usual class: inhibitors; 7.3% of 220,000 active; AID 1030; active = well fitted inhibition curve with a large enough effect, not every such curve was filed as active; inconclusive = small, poorly fitted or top-dose-only effect, or another doubt; inactive = no such curve, though single readings can be large or run the other way
# Hits are given with their value; i = inactive; ? = inconclusive; nt = not tested or not shown; [ ] = another dose, or the depositor's remark. Unless noted, calls come from the whole dose curve; as a rule, active = well fitted curve in the direction sought with a large enough effect; inconclusive = small, poorly fitted or top-dose-only effect, or another doubt; inactive = no such curve, though single readings can be large; an effect the other way counts as inactive or inconclusive.
SMILES,PNC inhibitor,HTT ATP protect,CBFb-RUNX1 inh,HTT aggregate,HPGD inh,ALDH1A1 block
COc1ccc(-n2nnc3c(=O)n(CC(=O)N4CCCc5ccccc54)cnc32)cc1,i,i[10 µM],i,i,?,?
CC(/C=N/NC(=O)CSc1nc2ccccc2n1C)=C\c1ccco1,i,i[10 µM],?,i,i,13µM
O=C1C=CCC(/C=C/c2ccccc2)O1 (stereo not drawn),?,nt,i[2.36 µM],10µM,i,i
COc1ccc(Oc2ncc3nc(-c4cc(F)cc(F)c4)c(=O)n(C)c3n2)cc1,nt,i,nt,nt,?,?
C=CCOc1ccccc1/C=c1\sc2nc(=O)c(C)nn2c1=O,i,i[0.074 µM],?,i,i,22µM
Cc1ccc(SCC(c2ccccc2)N2CCN(CCc3ccccc3)CCC2=O)cc1 (stereo not drawn),nt,nt,i,nt,nt,nt
Cc1c(C(=O)OCC(=O)c2ccc3c(c2)OCCO3)oc2ccccc12,i,i,i,i,i,i
Cc1cccc(-c2nnc(SCC(=O)NCc3ccc4c(c3)OCO4)n2C)c1,i,i,i,i,nt,i
Cc1cc(NS(=O)(=O)c2ccc(NS(=O)(=O)c3ccc(CC(C)C)cc3)cc2)nc(C)n1,nt,i,i,i,nt,31.6µM
O=C(C1CC(c2ccc(F)cc2)=NO1)N1CCc2ccccc2C1 (stereo not drawn),i,i,i,i,20µM,i
CCOC(=O)c1oc2ccccc2c1CN1CCOCC1,i,i,i,i,i,11.2µM
Cc1cccc(N=c2oc3cc(O)ccc3cc2C(N)=O)c1,i,i,i,8.9µM,?,?
CCc1ccc(C2NC(=S)NC3=C2C(=O)CCC3)cc1 (stereo not drawn),i,i[10 µM],i,i,i,?
CC(=O)n1cc([C@@H]2C=C(C(=O)N3CCN(Cc4ccc5c(c4)OCO5)CC3)O[C@H](OCCCCO)C2)c2ccccc21,nt,i[10 µM],i,i[9.22 µM],nt,i
COc1ccc(Cl)cc1C(=O)NC(=S)Nc1cc(-c2nc3ccccc3[nH]2)ccc1C,i,i,i,i,i,4µM
CCC(C)C(NC(=O)OCc1ccccc1)C(=O)NC(Cc1ccc(O)cc1)C(=O)OC (stereo not drawn),nt,i[10 µM],i,i[9.22 µM],nt,i
O=C(N/N=C/c1sc(N2CCOCC2)nc1-c1ccccc1)c1ccccc1O,i,i[10 µM],i,?,i,?
COCC(=O)Nc1nnc(SCC(=O)NCc2cccs2)s1,i,i[10 µM],i,i[9.22 µM],i,i
C=CCNc1cnn(CC(C)=O)c(=O)c1Br,i,i[10 µM],i,i,i,i
O=C1CC(N2CCOCC2)C(=O)N1c1cccc(Cl)c1 (stereo not drawn),i,i,i,i,i,?
Cc1ccc2[nH]c(=O)c(CN(CCc3ccccc3)C(c3nnnn3Cc3ccco3)C(C)C)cc2c1 (stereo not drawn),nt,i[10 µM],i,i[9.22 µM],nt,nt
COc1ccc(NC(=O)CCC2CCCCC2)cc1S(=O)(=O)N1CCCCC1,i,i[10 µM],i,i,nt,?
CC(=O)OCC(NC(=O)C(C)NC(=O)OC(C)(C)C)C1OC(n2ccc(=O)[nH]c2=O)C(OC(C)=O)C1OC(C)=O (stereo not drawn),nt,nt,i,nt,nt,nt
Cc1ccc(S(=O)(=O)/C=C\C#N)cc1,nt,i,i,nt,3.55µM,0.0112µM
COC(=O)Cn1c(=NC(=O)c2ccc(Cl)s2)sc2cc(C)ccc21,-119.4,i[10 µM],i,i,?,?
SMILES,PNC inhibitor,HTT ATP protect,CBFb-RUNX1 inh,HTT aggregate,HPGD inh,ALDH1A1 block
Clc1cccc(Cl)c1CNc1ccc(N2CCCC2)cc1,nt,i,?,?,nt,16µM
COc1ccc(-c2nc(=S)[nH][nH]2)cc1OC,nt,i[10 µM],i,i,nt,?
CCCc1cc(=O)[nH]c(SCc2ccccc2Cl)n1,i,i,i,i[9.22 µM],14µM,i
O=C(Nc1ccc(Oc2ccccc2)cc1)C1CCCO1 (stereo not drawn),i,i,i,i,11µM,i
Cc1ccc(S(=O)(=O)N2CCCN(S(=O)(=O)c3ccc(C)cc3)CC2)cc1,i,i,i,?,i,?
Cc1cc2oc(=O)cc(-c3ccccc3)c2c(C)c1-c1ccc(F)c(Cl)c1,nt,i,i,nt,i,i
Cc1coc2c1C(=O)C(=O)c1c-2ccc2c1CCCC2(C)C,nt,i,?,i[9.22 µM],16µM,20µM
CCOC(=O)C1CCN(C(=O)C2c3ccccc3C(=O)N(C)C2c2ccc(OC)cc2)CC1 (stereo not drawn),i,i[1.9 µM],i,i,i,2.82µM
CCOC(=O)c1cc(-c2cccs2)nn1CCC#N,?,i[0.074 µM],i,i,i,14µM
Cc1ccc(C(=O)O)cc1S(=O)(=O)N1CCCC1,i,i,i,i,i,i
COc1ccc2sc(NC(=O)CC(C)C)nc2c1,i,i,i,i,i,25µM
Cc1ccc(S(=O)(=O)N2CCC(C)CC2)cc1[N+](=O)[O-],nt,nt,i,nt,nt,?
COC(=O)C1CCN(c2cc(=O)n(-c3ccccc3Cl)c(=O)[nH]2)CC1,?,i,i,i,i,18µM
CCC1CCCCN1CC(=O)Nc1cc(C)nn1-c1nc(C)cc(C)n1 (stereo not drawn),?,i,i,i,i,14.1µM
CC1=C(C(=O)Nc2ccccn2)C(c2ccc(Br)cc2)NC(=S)N1 (stereo not drawn),?,nt,i,i,i,0.71µM
CCOc1ccc(S(=O)(=O)Nc2cc(Cl)ccc2O)cc1,i,i[10 µM],i,22µM,i,?
Cc1ccc(CNS(=O)(=O)c2ccc3c(c2)OCCO3)cc1,-101.4,nt,i,i,i,i
Cc1occc1-c1nnc(SCC(=O)O)n1-c1ccccc1,nt,i[10 µM],i,i[9.22 µM],nt,nt
Cc1ccccc1OCc1n[nH]c(=S)n1Cc1ccccc1,i,i[10 µM],i,i,14.1µM,i
Cc1ccc(NC(=O)c2ccccc2NS(=O)(=O)c2ccc(Cl)s2)cc1S(=O)(=O)N1CCOCC1,?,nt,i,?,i,?
